Among the data in PubChem BioAssay AID598 (SRMLSC, 2007) are viability values, retold here.

Out of some 85,000 compounds screened, about 5,100 (6%) were called active. The sample holds actives, similar compounds and a random draw of the others, so the mix is not that of the screen.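 Rule for the calls: active = viability at or below 40%; inactive = viability above 40%.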

This assay in a line: proliferation blockers of H69AR lung cancer cells, primary screen, cell-based, human, 86K library (AID 598).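 Note: multidrug resistant small cell line overexpressing MRP-1 efflux transporter; 100% = mean luminescence of untreated control wells.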 The following applies: H69AR lung tumor viability, ATP luminescence, 72 h; at 10 µM; stronger effect = lower value.
As for `Cc1ccc(Cn2c(C)c3cnn(CC(=O)N4CCC5(CC4)OCCO5)c(=O)c3c2C)cc1`, the viability was 37.9% (active).

For the molecule `COc1cc(Cn2c(N)c(C(=O)NCc3ccco3)c3nc4ccccc4nc32)cc(OC)c1OC`, the viability is 9.48% (active).

`COc1ccc(CCn2c(O)c(C=NCCCn3ccnc3)c(=O)[nH]c2=O)cc1OC`: the viability is 87.2% (inactive).

`c1cc2c(cc1CCNC1CCCCCC1)OCO2`: the viability was 73.7% (inactive).

Regarding `CCOC(=O)c1c(N)n(CCN2CCOCC2)c2nc3ccccc3nc12`, the viability is 92.9% (inactive).

For `Cc1ccc(N(C)C(=O)Oc2cccc3ccc(C)nc23)cc1`, the viability was 90% (inactive).

Turning to `CC(=O)c1c(C)n(C(C)C)c2ccc(O)cc12`, the viability was 98.6% (inactive).

Turning to `CCCCCn1c(=O)c(C(=O)NCc2ccccn2)c(O)c2ccccc21`, the viability is 20.3% (active).

As to `CCC(=NCCc1ccccc1)c1c(O)n(C2CCCCC2)c(=O)[nH]c1=O`, the viability was 25.3% (active).

As to `CC(=O)c1c(O)n(C2CCCCCC2)c(=O)[nH]c1=O`, the viability is 88.7% (inactive).

With `CN(C)C(=O)NC(O)C(Cl)(Cl)Cl` (stereo not given), the viability was 103% (inactive).

For the molecule `CCN(N=Nc1nonc1OC)c1nonc1OC`, the viability was 95.7% (inactive).

As for `CCCCn1c(O)c(C(CC)=NCc2ccco2)c(=O)[nH]c1=O`, the viability is 76.8% (inactive).

Turning to `COc1ccc(CN2CCN(c3ccccc3F)CC2)c(OC)c1`, the viability was 78.7% (inactive).

With `CCC(=NCc1ccco1)c1c(O)n(Cc2ccccc2)c(=O)[nH]c1=O`, the viability is 71.1% (inactive).

Regarding `COc1ccc(-c2nc(CS(=O)CC(=O)N3CCC4(CC3)OCCO4)c(C)o2)cc1` (stereo not given), the viability is 92.7% (inactive).

As for `CCOc1ccc(CN(CCCl)CCCl)cc1C(=O)OC`, the viability is 54.1% (inactive).

Turning to `Cn1c(O)c(C=NCCN2CCNCC2)c(=O)n(C)c1=O`, the viability was 93.2% (inactive).

Consider `CCOC(=O)c1c(N)n(Cc2ccccc2)c2nc3ccccc3nc12`, for which the viability was 74.2% (inactive).

Take `O=C(CCCn1c(=O)[nH]c2cc(Cl)ccc2c1=O)N1CCC2(CC1)OCCO2`: the viability is 82.2% (inactive).
